Source: PubChem
ALR H2O2 inh: human ALR oxidase inhibition via reduced H2O2 | hit rate 3.8% among 290,000 | AID 485317 | purified ALR, DTT oxidation, H2O2 HRP-luminol luminescence | inhibition, % (test concentration not listed);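 active = mean replicate inhibition above about 79%, with every replicate also reaching it, limit read from the data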
Target sequence (P55789 whole entry, looked up): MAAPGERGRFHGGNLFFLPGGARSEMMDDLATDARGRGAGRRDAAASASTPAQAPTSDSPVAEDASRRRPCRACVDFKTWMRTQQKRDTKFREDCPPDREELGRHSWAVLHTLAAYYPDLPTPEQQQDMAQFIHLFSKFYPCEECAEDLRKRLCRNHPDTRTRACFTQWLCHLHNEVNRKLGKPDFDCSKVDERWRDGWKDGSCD
Calb FLC: affects C. albicans growth with fluconazole; hit rate 0.57% among 300,000; C. albicans CaCi-2 (fluconazole-resistant clinical isolate) + fluconazole, Alamar Blue growth, 48 h; growth inhibition, % (concentration not given with the values);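 active = growth inhibition above about 58% in most replicates, limit read from the data, passing the limit was not always enough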;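 also: all wells also contain fluconazole at 8 µg/ml as a sub-toxic cotreatment; 0% = median of DMSO wells and 100% = median of geldanamycin control wells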
PP1 inh: counter-screen for PP5 inhibitors: inhibitors of human PP1-alpha; inhibition, % at 6.7 µM; purified PP1alpha, OMFP fluorescence; hit rate 0.9% among 320,000;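 active = inhibition above the mean inhibition of all tested compounds plus 3 SD, computed separately for each screening campaign, cut at about 15% in these data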
Target sequence (P62136 whole entry, looked up): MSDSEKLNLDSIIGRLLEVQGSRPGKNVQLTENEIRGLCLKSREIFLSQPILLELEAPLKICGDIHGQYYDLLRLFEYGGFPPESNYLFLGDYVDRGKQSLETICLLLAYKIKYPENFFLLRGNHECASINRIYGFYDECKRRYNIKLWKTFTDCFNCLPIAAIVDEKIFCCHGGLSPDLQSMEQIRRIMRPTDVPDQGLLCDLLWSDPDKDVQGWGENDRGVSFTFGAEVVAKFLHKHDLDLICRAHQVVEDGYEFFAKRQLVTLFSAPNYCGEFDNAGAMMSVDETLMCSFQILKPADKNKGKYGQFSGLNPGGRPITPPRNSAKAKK
PP5 inh: blocks human protein phosphatase 5 activity. hit rate 0.18% among 320,000. purified PP5c, OMFP substrate fluorescence. P53041. AID 1987. inhibition, % at 6.7 µM;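 active = inhibition above the campaign's mean inhibition across all tested compounds plus 3 SD, cut at about 9.5% in these data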;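 also: 0% = DMSO only and 100% = 100 µM cantharidin control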
CSC inhib: blocks cancer stem cells | cancer stem cell-like cells viability, luminescence | inhibition, % at 7.5 µM | hit rate 1.1% among 300,000; in the data active = inhibition above about 75%; tested in HMLE shEcad cells
An asterisk follows results filed as active. Rows were chosen to be rich in hits. Some 5.4% of all compounds tested hit in one or more screens of this group.

Cc1ccccc1C(=O)NCC(=O)NNC(=S)NC(=O)c1ccccc1 was read as ALR H2O2 inh 98*, Calb FLC -1, PP1 inh -3, PP5 inh 0 and CSC inhib -2.
Screening COc1cc(OC)c2ccc(=O)oc2c1C(CCN1CCCCC1)c1ccc(N(C)C)cc1 (centres undefined) returned ALR H2O2 inh 99*, Calb FLC 4, PP1 inh 5, PP5 inh 3 and CSC inhib 1.
`CCOc1ccc(-n2c(-c3ccc(Br)cc3)c[n+]3c2CCCCC3)cc1` gave ALR H2O2 inh -23, Calb FLC 103*, PP1 inh -1, PP5 inh 0 and CSC inhib -9.
Screening CCC(=O)NC(c1cc(Cl)c2cccnc2c1O)C1CC1 (centres undefined) returned ALR H2O2 inh 6, PP1 inh 0, PP5 inh -1 and CSC inhib 32.
CCc1ccc(CN(C)C(=O)CC2C(=O)NCCN2Cc2ccoc2)cc1 (centres undefined) was read as ALR H2O2 inh 0, Calb FLC 10, PP1 inh -4, PP5 inh -1 and CSC inhib 13.
For Cc1cc(=O)oc2c(C)c(OCC(=O)N3CCN(c4ccc(F)cc4)CC3)ccc12 the results were ALR H2O2 inh -1, Calb FLC 6, PP1 inh -1, PP5 inh 0 and CSC inhib -3.
CC1CN(S(=O)(=O)c2cccc(C(=O)OCC(=O)Nc3ccc4c(c3)OCO4)c2)CC(C)O1 (centres undefined) was read as ALR H2O2 inh 11, PP1 inh 2, PP5 inh -2 and CSC inhib 11.
For O=C(N1CCN(c2ccccc2)CC1)C(F)(F)C(F)(F)F the results were ALR H2O2 inh 0, Calb FLC 12, PP1 inh 0, PP5 inh -2 and CSC inhib 0.
For O=C1OC(CCl)CN1Cc1c(Cl)cccc1Cl (centres undefined) the results were ALR H2O2 inh 2, Calb FLC -1, PP1 inh 0, PP5 inh -3 and CSC inhib -7.
Screening O=C(Nc1cccc(Cl)c1)C1CCCN(S(=O)(=O)c2cnc[nH]2)C1 (centres undefined) returned ALR H2O2 inh -35, Calb FLC -2, PP1 inh -3, PP5 inh 3 and CSC inhib 7.
`O=C(O)c1cc([N+](=O)[O-])c(Sc2nc3ccccc3[nH]2)c([N+](=O)[O-])c1` gave ALR H2O2 inh 85*, Calb FLC -4, PP1 inh 0, PP5 inh 1 and CSC inhib -14.
`Oc1ccc(N=Nc2ccc3c(c2)OCCO3)c2cccnc12` gave ALR H2O2 inh -42, Calb FLC 100*, PP1 inh 14 and PP5 inh -1.
`CSc1nc(O)c(C(c2ccc(O)cc2)c2c(O)nc(SC)[nH]c2=O)c(=O)[nH]1` gave ALR H2O2 inh 84*, Calb FLC -2, PP1 inh -2, PP5 inh -1 and CSC inhib -15.
`CCC(=O)NCC(c1ccco1)N1CCN(c2ccc(OC)cc2)CC1` (centres undefined) gave ALR H2O2 inh inconclusive, Calb FLC -1, PP1 inh 1, PP5 inh 1 and CSC inhib -2.
For CCSc1nnc(NC(=O)C2CC=CCC2C(=O)O)s1 (centres undefined) the results were ALR H2O2 inh -5, Calb FLC -7, PP1 inh 16*, PP5 inh -2 and CSC inhib -5.
S=C(Nc1ccccc1Cl)N1CCCCCC1 was read as ALR H2O2 inh -7, Calb FLC -10, PP1 inh -1, PP5 inh 0 and CSC inhib -4.
Nc1ccc2nc(-c3ccccn3)[nH]c2c1 was read as Calb FLC -4, PP1 inh 6, PP5 inh -2 and CSC inhib 15.
For CCN(CC)c1ccc(/C=C/C(=O)C2C(=O)C=C(C)OC2=O)cc1 (centres undefined) the results were ALR H2O2 inh 99*, Calb FLC -12, PP1 inh -2, PP5 inh -1 and CSC inhib -9.
For CCn1c(SCC(=O)c2ccc(O)c(O)c2)nnc1-c1ccccc1 the results were ALR H2O2 inh 98*, Calb FLC 0, PP1 inh 3, PP5 inh 2 and CSC inhib 17.
For COc1ccc(C2NC(=O)c3sc(=S)n(-c4ccccc4)c3N2)cc1 (centres undefined) the results were ALR H2O2 inh 64, Calb FLC -3, PP1 inh -1, PP5 inh 1 and CSC inhib -21.
Screening CN(C)c1ccc(NC(=O)CSc2nnc(-c3ccco3)c(-c3ccco3)n2)cc1 returned Calb FLC -9, PP1 inh 3, PP5 inh 4 and CSC inhib 25.
Screening CCOC(=O)c1ccc(NC(=S)NC(=O)C2CCCC2)cc1 returned ALR H2O2 inh 2, Calb FLC -24, PP1 inh -1, PP5 inh 5 and CSC inhib -7.
`COc1ccc(C(=O)n2cc(C(=O)c3cc(C)ccc3O)cn2)cc1` gave ALR H2O2 inh 98*, Calb FLC -10, PP1 inh 5, PP5 inh -1 and CSC inhib 15.
`COc1ccc(-n2c(C)cc(/C=C3\SC(=S)NC3=O)c2C)cc1` gave ALR H2O2 inh 24, Calb FLC -2, PP1 inh 4, PP5 inh 2 and CSC inhib 10.
`CC(C)=CCc1c(O)ccc(C(=O)Cc2ccccc2)c1O` gave Calb FLC -25, PP1 inh 0, PP5 inh 1 and CSC inhib 97*.
COc1cc(/C=N/NC(=S)Nc2cccc(C(=O)O)c2)ccc1O was read as ALR H2O2 inh 99*, Calb FLC inconclusive, PP1 inh 2, PP5 inh 2 and CSC inhib 16.
Screening CC(C)c1ccc2nc(N)sc2c1 returned ALR H2O2 inh -1, Calb FLC 8, PP1 inh -5, PP5 inh -1 and CSC inhib -20.
Screening Cc1cccc(N=N/C(=C\O)C(=O)c2cccs2)c1 returned ALR H2O2 inh 53, Calb FLC -16, PP1 inh -1, PP5 inh 2 and CSC inhib 92*.
`CCN(CCCNC(=O)C1CCCN(S(=O)(=O)c2cnc[nH]2)C1)c1ccccc1` (centres undefined) gave ALR H2O2 inh 98*, Calb FLC 3, PP1 inh -6, PP5 inh 0 and CSC inhib -19.
Screening CCN(CC)S(=O)(=O)c1ccc(N/N=C/c2cc(OC)c(OC)cc2OC)nc1 returned ALR H2O2 inh -6, Calb FLC 9, PP1 inh -1, PP5 inh -1 and CSC inhib -7.
`O=C(Nc1ccc(Cl)c([N+](=O)[O-])c1)Nc1nc2ccccc2s1` gave Calb FLC 2, PP1 inh -3, PP5 inh 1 and CSC inhib 81*.
CNCCCOc1ccc2c(c1)CCC2 was read as ALR H2O2 inh -12, Calb FLC 3, PP1 inh -1, PP5 inh 1 and CSC inhib -8.
